Compound activity deposited in PubChem BioAssay by The Scripps Research Institute Molecular Screening Center.
The list is not random: actives were taken first. Their share in the collection is about 2.6%.
Fam108B counter = mouse Fam108B serine hydrolase inhibitors, primary screen, counter-screen for RBBP9 inhibitor project, biochemical, fluorescence polarization; inhibition, % at 9.51 µM; recombinant Fam108B, FP-Rh probe fluorescence polarization; 0.33% of 300,000 active;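 active means inhibition above the screen mean inhibition plus 3 SD, computed separately per campaign, cut at about 18% in these data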;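 further: inhibitors lower polarization as less probe binds the enzyme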
TCR-CD3 inh = inhibitors of human TCR-CD3 interaction, primary screen, biochemical, fluorescence, TAMRA-labeled TCR probe. AID 651800, 2012. 0.37% of 360,000 active. T-cell receptor (TCR). inhibition, % at 9.4 µM; in the data active means inhibition above about 19%;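 further: recombinant mutant TCR 2C K166C tagged with TAMRA read by polarization; 0% = receptor in buffer alone and 100% = receptor with positive control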
PME-1 inh = PME-1 inhibitors via competitive probe labeling, primary screen, biochemical, fluorescence polarization, FP-Rh probe, HTS; 0.53% of 320,000 active; inhibition, % at 5.9 µM; Protein phosphatase methylesterase 1 (Homo sapiens), Q9Y570; recombinant PME-1;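 active means inhibition above the campaign mean of all compounds plus 3 SD, cut at about 26% in these data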;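 further: competitive labeling of PME-1 active site by serine hydrolase directed probe; 0% = PME-1 with DMSO and 100% = wells lacking PME-1 enzyme; inhibitors block probe labeling so polarization falls and inhibition rises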
Target sequence (Q9Y570 whole entry, looked up): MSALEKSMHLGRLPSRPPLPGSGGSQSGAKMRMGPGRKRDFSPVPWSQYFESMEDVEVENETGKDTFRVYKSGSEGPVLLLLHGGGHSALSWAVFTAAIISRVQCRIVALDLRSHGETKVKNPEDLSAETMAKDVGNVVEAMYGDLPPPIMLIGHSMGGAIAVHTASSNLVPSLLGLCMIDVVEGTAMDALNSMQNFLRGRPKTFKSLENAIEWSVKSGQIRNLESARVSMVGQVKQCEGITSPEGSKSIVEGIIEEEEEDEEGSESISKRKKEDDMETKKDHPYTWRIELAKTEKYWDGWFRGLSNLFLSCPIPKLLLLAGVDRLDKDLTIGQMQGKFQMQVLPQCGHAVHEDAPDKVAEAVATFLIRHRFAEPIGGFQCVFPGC
PRMT1 FP inh = PRMT1 methyltransferase inhibitors, primary screen, biochemical, fluorescence polarization. Protein arginine N-methyltransferase 1 (Homo sapiens), Q99873. recombinant PRMT1, activity-based probe fluorescence polarization. inhibition, % at 2.79 µM. 1.3% of 370,000 active. AID 652257, 2013;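 active means inhibition above about 21% made by adding two undisclosed values, limit read from the data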
Target sequence (Q99873 whole entry, looked up): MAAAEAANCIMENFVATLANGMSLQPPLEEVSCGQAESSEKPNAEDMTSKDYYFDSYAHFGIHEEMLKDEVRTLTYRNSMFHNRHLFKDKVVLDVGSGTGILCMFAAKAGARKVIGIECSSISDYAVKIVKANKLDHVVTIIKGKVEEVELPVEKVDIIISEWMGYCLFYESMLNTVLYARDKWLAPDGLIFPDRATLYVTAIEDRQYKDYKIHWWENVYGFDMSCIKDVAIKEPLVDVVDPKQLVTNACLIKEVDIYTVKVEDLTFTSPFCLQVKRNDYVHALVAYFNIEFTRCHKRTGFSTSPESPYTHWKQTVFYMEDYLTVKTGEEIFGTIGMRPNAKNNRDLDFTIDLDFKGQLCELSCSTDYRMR
SIAE inh = human SIAE inhibitors, primary screen, biochemical, fluorescence polarization, FP-Rh probe, 1536-well HTS; Sialate O-acetylesterase (Homo sapiens), Q9HAT2; SIAE FP-Rh probe binding; inhibition, % at 9.66 µM; 0.69% of 370,000 active;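 active means inhibition above a cutoff: mean of compounds within the control limits plus 3 SD of those, cut at about 17% in these data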;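 further: 0% = plate median of compound wells and 100% = probe without SIAE protein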
PAD4 FP inh = human PAD4 inhibitors, primary screen, biochemical, fluorescence polarization, 1536-well format. AID 485272, 2010. inhibition, % at 6.36 µM. recombinant PAD4, RCA probe fluorescence polarization. 0.41% of 330,000 active. Protein-arginine deiminase type-4 (Homo sapiens), Q9UM07;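 active means percent inhibition above a cutoff equal to the mean of all tested compounds plus 3 SD, cut at about 15% in these data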;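 further: 0% = PAD4 with RCA probe and DMSO and 100% = probe without PAD4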
SIAE confirm = human SIAE inhibitors, retest, confirmation, biochemical, fluorescence polarization, FP-Rh probe, triplicate; 13% of 2,300 active; inhibition, % at 9.66 µM; SIAE FP-Rh activity-based probe; shares compounds with SIAE inh;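 active means mean inhibition of the replicates above the hit cutoff set in the primary screen, cut at about 17% in these data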;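 further: 0% = SIAE with DMSO and probe and 100% = probe without SIAE; inhibitors lower polarization as more probe stays unbound to SIAE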
* marks the source's active call; other numbers are inactive results; / = no result given.

SMILES | Fam108B counter | TCR-CD3 inh | PME-1 inh | PRMT1 FP inh | SIAE inh | PAD4 FP inh | SIAE confirm
CC(CCc1ccccc1)NC(=O)CN1CCN(Cc2ccccc2)C1=O (centres undefined) | 2.0 | -5.8 | 0.9 | -1.2 | -1.6 | -2.3 | /
CCOC(=O)[C@@]12CN(C(=O)OC(C)(C)C)CC=C1N(Cc1ccc(OC)cc1)C(=O)[C@H]2CC(=O)NCC1CCCCC1 | / | / | / | 1.1 | 1.3 | / | /
COC(=O)c1ccc(Oc2nc3c(c(=O)n(C)c(=O)n3C)n2CCC(C)C)cc1 | -0.1 | 2.2 | -6.6 | -0.6 | 28.2* | 1.0 | -3.4
Cc1ccc(C)c(NC(=S)NCc2ccc3c(c2)OCO3)c1 | -4.1 | 8.0 | -0.3 | -0.5 | 18.0* | 4.2 | -2.4
CC1=CC(C)(C)N2C(=O)C3(NCCc4c3[nH]c3ccccc43)c3cccc1c32 (centres undefined) | 0.7 | -6.7 | -7.5 | 5.0 | 17.9* | -1.0 | 3.6
O=C(Nc1ccc2c(c1)OCO2)OC1CCC12CCC(c1ccccc1)CC2 (centres undefined) | / | / | / | 0.5 | -14.0 | / | /
CCC(=O)Oc1ccc2c(=O)c(-c3ccc4ccccc4n3)c(CC)oc2c1C | 6.2 | -2.8 | -0.8 | -1.9 | -1.9 | -0.4 | /
O=C(CCc1ccccc1-c1ccccc1CCNC(=O)c1c(F)cccc1F)NCc1ccccc1 | / | / | / | -2.1 | 7.6 | / | /
O=C1C(Cl)=C(NCc2ccco2)C(=O)c2ccccc21 | / | -2.7 | / | 10.4 | -4.2 | / | /
O=C1N(CCCO)CCC12CCC(c1ccccc1)CC2 (centres undefined) | / | / | / | -2.2 | -1.6 | / | /
Nc1ccc(-n2nc3ccccc3n2)cc1 | -2.2 | 3.8 | 5.2 | -1.6 | -2.3 | -5.7 | /
CCOC(=O)c1sc(N=NC2=C(O)CCCC2=O)c(C(=O)OCC)c1C | 8.2 | 4.0 | 7.6 | 5.8 | 22.4* | -4.4 | -0.5
Cc1ccc(C(=O)CSc2cc(C)[nH]c(=O)n2)cc1 | -1.0 | 2.3 | -6.8 | 11.1 | 5.7 | -6.0 | /
O=C(O)C1=C[C@@H](c2csc3ccccc23)C[C@@H](OCc2ccc(CO)cc2)O1 | 3.8 | 5.3 | 1.2 | 2.2 | 22.3* | -0.6 | -0.5
COc1cc(CCC(=O)NCCc2ccc(F)cc2)cc(OC)c1OC | 2.8 | -1.6 | 1.8 | 0.2 | 18.4* | -6.2 | -11.6
CC(=O)c1cc(-c2cccc(C#N)c2)c(=O)n2c1CCC2 | / | / | / | 3.1 | 3.6 | / | /
C=CCn1c(SCC(=O)c2ccc(O)c(O)c2)nnc1-c1cccc(C)c1 | / | 13.8 | 0.7 | 7.5 | 18.7* | 0.4 | 5.1
CCc1ccccc1NNC(=O)c1snnc1C | -3.0 | 1.7 | -2.8 | 3.2 | 17.1* | 8.3 | 3.6
COc1cc(NS(=O)(=O)c2ccc(NC(=O)CCC(=O)O)cc2)nc(OC)n1 | 1.1 | 1.4 | 5.0 | -0.7 | 17.3* | -3.5 | -6.8
COC(=O)CC1=NN(c2ccc(OC)cc2)C(=O)/C1=C\c1ccc(Cl)cc1 | 4.0 | -4.1 | -0.2 | 1.0 | 17.2* | -5.0 | -0.9
COc1ccc(-n2c(SCC(=O)Nc3cc(C)c(NC(=O)c4ccccc4)cc3OC)nnc2-c2ccco2)cc1 | / | / | / | 3.9 | -5.7 | / | /
O=C1CCc2ccccc2N1Cc1ccccc1 | 3.0 | 7.1 | 1.3 | -0.7 | 17.9* | 1.9 | 0.4
O=S1(=O)c2ccc(Br)cc2OC[C@H](Cc2ccccc2)N1Cc1cn(Cc2ccc(F)cc2)nn1 | / | / | / | -0.3 | 0.5 | / | /
CC1CC(C)CN(S(=O)(=O)c2ccc3c(c2)oc(=O)n3CC(=O)NCCCOC(C)C)C1 (centres undefined) | -3.1 | 8.0 | 3.1 | -2.4 | 17.5* | -0.8 | -3.4
CCC(C)(C)n1nnnc1C(C(C)C)N(Cc1cccnc1)Cc1ccco1 (centres undefined) | 2.2 | 3.3 | -0.9 | -1.8 | 13.2 | -2.5 | /
SMILES | Fam108B counter | TCR-CD3 inh | PME-1 inh | PRMT1 FP inh | SIAE inh | PAD4 FP inh | SIAE confirm
O=C(O)c1ccc(NCc2cccs2)cc1 | 0.1 | -2.4 | -2.6 | -0.8 | 17.9* | -0.5 | -2.1
Cc1ccccc1/C=N/n1c(COc2ccccc2)n[nH]c1=S | / | 3.0 | / | -0.7 | 11.1 | / | /
S=c1[nH]nc(-c2cc(-c3ccccc3)n[nH]2)n1N=Cc1cccc(OCc2ccccc2)c1 | / | / | / | 8.7 | -4.3 | / | /
COC(=O)[C@]12C[C@H](CC(=O)NCc3ccccc3)C(=O)N(Cc3ccc4c(c3)OCO4)C1=C[C@H](C(C)C)O[C@@H]2C1CC1 | / | / | / | -7.8 | 5.6 | / | /
CC(=O)Nc1c(-c2ccc(C(F)(F)F)cc2)nc2ncccn12 | / | / | / | -3.1 | 2.2 | / | /
Cc1ccc(N2C(=O)C3C4C=CC(C4)C3C2=O)cc1C (centres undefined) | 2.7 | -1.0 | -6.7 | -1.4 | -8.5 | -1.7 | /
O=C(COc1ccccc1)NC(=S)Nc1cccc2c(O)cccc12 | / | 11.6 | / | 18.0 | 25.0* | / | 4.2
O=C(NCC1CCCO1)c1ccccc1 (centres undefined) | 6.6 | 3.5 | -2.2 | -3.9 | 17.4* | -1.9 | 4.0
Cc1nn(C)c(Cl)c1CN1CCC(CO)(CCOc2ccccc2)CC1 | 1.1 | 10.0 | -1.6 | -8.1 | 17.2* | -1.5 | -0.3
COc1ccccc1CNc1nc(NCc2ccccc2OC)c2sccc2n1 | / | -7.0 | / | -2.7 | 20.2* | / | 12.6
CCC(c1nnnn1Cc1ccco1)N(Cc1ccccc1OC)Cc1cc2cc(C)ccc2[nH]c1=O (centres undefined) | -8.1 | -2.3 | -2.5 | 15.2 | 12.8 | -4.5 | /
COc1ccc(C)cc1N(CC(=O)N1CCCC1)S(C)(=O)=O | 0.4 | -2.1 | -6.8 | 2.4 | 17.5* | -1.0 | -0.7
O=C1Nc2ccccc2C12NCCc1c2[nH]c2ccccc12 (centres undefined) | 1.4 | 0.6 | 3.6 | 1.9 | -1.0 | -10.0 | /
CC(C)(C)OC(=O)N1Cc2[nH]c3ccccc3c2C[C@@H]1C(=O)O | / | -5.3 | 0.3 | -1.4 | 25.7* | -0.1 | 2.9
COc1cc(C(=O)N2CCN(C3CCCCC3)CC2)cc(OC)c1OC | 0.8 | 5.7 | -1.1 | -2.5 | 18.5* | -1.2 | 9.7
NC(=O)c1cc(S(=O)(=O)N2CCCC2)ccc1OCCOc1ccccc1F | / | 2.4 | / | 0.7 | 21.3* | / | 0.7
C#CCOCCOCCOCCNc1nc(N2CCOCC2)nc(N2CCN(C(=O)[C@H](CCC(=O)O)n3cc(C(N)CO)nn3)CC2)n1 (some centres undefined) | / | / | / | 3.8 | -1.6 | / | /
COC(=O)[C@]12C[C@H](CC(=O)N3CCOCC3)C(=O)N(CCC3=CCCCC3)C1=C[C@H](C(C)C)O[C@@H]2C1CC1 | / | / | / | 0.9 | -0.6 | / | /
